Screening results from PubChem.
NR0B1 inh – DAX1 (NR0B1) inhibitors, primary screen, cell-based, HEK293, Gal4-DAX1, luciferase luminescence. Nuclear receptor subfamily 0 group B member 1 (Homo sapiens), P51843. HEK293 Gal4-DAX1 luciferase reporter. inhibition, % at 6.75 µM. 0.99% of 340,000 active. AID 504766, 2011;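 active = inhibition above the mean over all tested compounds plus 3 SD, cut at about 4.2% in these data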;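 also: inhibition shows as a rise in luminescence from relieved DAX1 repression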
AHR activator – AHR activators, primary screen, cell-based, luminescence, luciferase reporter, human; AHR-responsive luciferase reporter cells; AID 2796, 2010; 2.5% of 320,000 active; Aryl hydrocarbon receptor (Homo sapiens), P35869; activation, % at 5 µM; in the data active = activation above about 47%
Target sequence (P35869 whole entry, looked up): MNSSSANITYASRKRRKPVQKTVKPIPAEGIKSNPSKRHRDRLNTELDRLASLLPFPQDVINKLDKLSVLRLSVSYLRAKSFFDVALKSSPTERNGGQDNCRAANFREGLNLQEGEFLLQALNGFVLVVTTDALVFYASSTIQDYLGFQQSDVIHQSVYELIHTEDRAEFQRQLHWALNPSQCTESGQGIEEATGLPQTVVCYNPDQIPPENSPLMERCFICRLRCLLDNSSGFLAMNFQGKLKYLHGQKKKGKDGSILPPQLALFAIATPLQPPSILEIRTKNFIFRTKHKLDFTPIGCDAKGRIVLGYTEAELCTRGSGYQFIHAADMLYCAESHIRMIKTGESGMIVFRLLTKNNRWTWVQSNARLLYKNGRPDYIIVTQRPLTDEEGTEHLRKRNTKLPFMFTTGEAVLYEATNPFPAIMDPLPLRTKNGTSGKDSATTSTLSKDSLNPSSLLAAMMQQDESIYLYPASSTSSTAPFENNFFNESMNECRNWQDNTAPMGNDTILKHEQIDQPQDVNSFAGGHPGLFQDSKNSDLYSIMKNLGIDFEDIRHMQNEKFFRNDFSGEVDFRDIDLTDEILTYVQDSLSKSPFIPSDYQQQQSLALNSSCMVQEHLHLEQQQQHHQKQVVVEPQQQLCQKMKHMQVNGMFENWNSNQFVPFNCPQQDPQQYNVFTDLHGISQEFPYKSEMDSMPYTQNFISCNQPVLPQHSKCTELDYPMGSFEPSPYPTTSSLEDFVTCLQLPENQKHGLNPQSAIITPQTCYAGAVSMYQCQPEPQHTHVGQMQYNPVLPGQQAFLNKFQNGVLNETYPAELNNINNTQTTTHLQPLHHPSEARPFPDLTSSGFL
FXN GAA850 act – FXN promoter activators, primary screen, cell-based, luciferase luminescence, HEK293 lucGAA850; AID 540364, 2011; HEK293 lucGAA850 FXN promoter luciferase reporter, 24 h; percent of 10 µM SAHA response; 0.56% of 360,000 active; activation, % at 6 µM;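 active = activation above the average of all compounds screened plus 3 SD, cutoff fixed separately per campaign, cut at about 7.5% in these data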
HSF1 inhib – HSF1 inhibitors in luciferase reporter cells, primary screen, cell-based, NIH3T3, luminescence; NIH3T3-HGL HSE-luciferase, MG132-induced, luminescence 8 h; hits give low values; activity change, negative = inhibition, % at 7.5 µM (by protocol); 0.77% of 300,000 active; AID 2098, 2009;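 active = more than half of replicate wells show activity change below -50%, luminescence cut by over half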;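 also: luciferase reports HSF-1 transcriptional activity via heat shock element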
HSF1 activator – HSF-1 activators, primary screen, NIH3T3-HGL cells, MG132 stress, luminescence, single point; NIH3T3-HGL HSF-1 luciferase reporter, 8 h; 100% = twice DMSO control signal; 1.7% of 300,000 active; activation, % at 9 µM;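 active = mean replicate activation of at least 50% with a set share of replicates each reaching 50%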
A number is an active result; i = inactive; ? = inconclusive; nt = no result given. Sampled rows, rich in hits. Any-hit rate of the full collection: about 5.4%.

SMILES | NR0B1 inh | AHR activator | FXN GAA850 act | HSF1 inhib | HSF1 activator
CC1(C)OC1COc1c2ccoc2cc2oc(=O)ccc12 (centres undefined) | i | 67.6 | i | i | i
CC(=O)Nc1ccc2c(c1)nc(CCN1CCC(C)CC1)n2C | i | i | i | i | i
COc1ccc(O)cc1 | 4.5 | i | i | nt | nt
CC1(c2ccccn2)Nc2ccccc2-c2nc3ccccc3n21 (centres undefined) | 4.4 | i | i | i | i
Cc1cc(NC(=O)c2ccccc2[N+](=O)[O-])ccc1Br | 4.8 | i | i | i | i
Cc1nn(-c2nc3ccccc3[nH]2)c(=O)c2ccccc12 | i | i | i | -81.3 | i
COc1ccc(-c2nc(N3CCN(C)CC3)sc2-c2ccc(OC)cc2)cc1 | i | i | i | i | i
COc1ccccc1CNC(=O)CN(C)CC(=O)Nc1ccccc1Br | i | i | i | nt | nt
Cc1nn(CC(=O)N2c3ccccc3NC(=O)C2(C)C)c(C)c1[N+](=O)[O-] | i | i | i | i | i
O=C1[C@@H]2CSCN2C(=O)CN1Cc1c(F)cccc1Cl | i | i | i | i | i
CCOc1ccc(NC(=O)c2ccc(OC)cc2)cc1 | i | i | i | i | i
CC(C)(C)c1nn(-c2ccccc2)c2[nH]c(=O)c(C=O)cc12 | i | i | i | i | i
CC1CCc2nc(NC(=O)CSc3nc4ccccc4o3)sc2C1 (centres undefined) | i | i | i | -59 | i
COc1ccc(C(=O)N/C(=C\c2cn(S(=O)(=O)N(C)C)c3ccccc23)C(=O)N2CCN(C)CC2)cc1OC | i | nt | i | nt | nt
O=C1NC(=O)/C(=C\c2ccccc2OCc2ccc([N+](=O)[O-])cc2)N1 | i | 72 | i | i | i
CCOC(=O)c1[nH]c2cc3c(cc2c1NC(=O)CN1CCC2(CC1)OCCO2)OCO3 | i | 62.0 | i | i | i
Brc1ccc(CNc2ccc3ncccc3c2)cc1 | i | nt | i | i | 79.4
COc1ccc(OC)c2sc(N3CCCCC3)nc12 | i | i | i | i | i
CCC1CCCCN1C(=O)COC(=O)c1cc(C)nc2ccccc12 (centres undefined) | i | i | i | nt | nt
Clc1c(CSc2nc3ccccc3o2)nc2sccn12 | i | i | i | i | 103
CCN(CC)C(=O)C1CCCN(c2ccc([N+](=O)[O-])cc2/C=N/NC(=O)c2ccc([N+](=O)[O-])cc2)C1 (centres undefined) | i | i | i | -78 | i
O=C1CCCN1c1ccc(N2CCCC2=O)cc1 | i | i | i | i | i
Cc1cccc(N2CCN(S(=O)(=O)c3c(C)nc4scc(C)n4c3=O)CC2)c1C | i | i | i | i | i
Cc1ccc(C(=O)O/N=C(\N)c2ccccc2)c(Cl)c1 | i | i | i | -81 | i
CCCn1nc(NC(=O)c2cccs2)c2cc3cc(C)ccc3nc21 | i | i | i | i | i
SMILES | NR0B1 inh | AHR activator | FXN GAA850 act | HSF1 inhib | HSF1 activator
Cc1ccc(-n2[nH]c(=O)c3cccnc32)cc1 | i | 64 | i | i | i
O=C1S/C(=C\c2ccc(N3CCOCC3)o2)C(=O)N1c1ccccc1 | i | i | i | i | i
Cc1cc(C(=O)COC(=O)c2cccnc2Cl)c(C)n1CC1CCCO1 (centres undefined) | i | i | i | -77 | i
COC(=O)C1=C(N)OC2=C(C(=O)CC(C)(C)C2)C1c1cc2c(cc1Cl)OCO2 (centres undefined) | i | i | i | i | i
C=CCN1C(=O)NC(c2ccccc2)(C(F)(F)F)S/C1=C(\C#N)c1nnc(N2CCOCC2)n1-c1ccccc1 (centres undefined) | i | i | i | i | 83
Cc1cc(C(=O)COC(=O)c2ccc(O)cc2)c(C)n1-c1ccccc1F | i | i | i | -63.0 | i
COc1ccc(NC(=O)C2(C)Cc3c(-c4ccc(N(C)C)cc4)ccnc3O2)cc1 (centres undefined) | nt | nt | i | nt | nt
O=C(NCCC(=O)N1CCN(c2ccc(F)cc2)CC1)c1ccco1 | i | nt | i | nt | nt
O=C(Nc1ccc(F)cc1)c1cc2ccccc2o1 | 4.3 | 72 | i | i | ?
Cc1ccc2oc(-c3cccc(NC(=S)NC(=O)/C=C/c4ccco4)c3)nc2c1 | i | 67.4 | i | i | i
